Screening results from PubChem.
Compounds with a hit are over-represented: about 9.2% of the library has one in this group of screens.
Rab9 promoter act = activates the Rab9 promoter; Huh7 Rab9 promoter-luciferase reporter, luminescence, 24 h; Potency, µM (titrated, usually from 9.22 µM), for inactives: at the top dose activation, negative = inhibition, usual class: activators; actives 2.8% (n = 320,000); AID 485297; note: % of control where 0% means no effect; nearly all actives have a fitted effect of over 60% in size
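Steps: seed 1500 Huh7 Rab9-luc cells per well, rest 2 h at 37 °C; add compound in DMSO; incubate 24 h; add luciferase reagent, 10 min ambient; read luminescence.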
SMN2 splice enh = SMN2 splice variant enhancement. actives 2.8% (n = 210,000). HEK293 SMN2-luciferase splicing reporter, luminescence, 30-36 h. Potency, µM (series often up to 46.1 µM), for the others: at the highest dose activity change, positive = activation, usual class: activators. AID 1458; note: % of control where 0% means no effect; nearly all actives have a fitted effect of over 55% in size
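HEK293 cells carry an SMN2 […]–luciferase reporter in which exon 7 inclusion puts luciferase in frame. Cells were plated 10-12 h before compound addition, then incubated 30-36 h at 37C. ONE-Glo luminescence was read; sodium butyrate at 4.5 mM final served as control.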
FLuc modulator = inhibits or activates purified firefly luciferase, miR-21 counter-screen; P08659; purified FLuc, Km substrates, luminescence inhibition; actives 6.9% (n = 360,000); AID 588342; Potency, µM (highest dose often 57.5 µM), for inactives: at the top dose activity change, negative = inhibition, most hits filed as inhibitors;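 note: plate controls were vehicle for no effect and reference inhibitor for full effect; nearly all actives have a fitted effect of over 55% in size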
Target sequence (P08659 whole entry, looked up): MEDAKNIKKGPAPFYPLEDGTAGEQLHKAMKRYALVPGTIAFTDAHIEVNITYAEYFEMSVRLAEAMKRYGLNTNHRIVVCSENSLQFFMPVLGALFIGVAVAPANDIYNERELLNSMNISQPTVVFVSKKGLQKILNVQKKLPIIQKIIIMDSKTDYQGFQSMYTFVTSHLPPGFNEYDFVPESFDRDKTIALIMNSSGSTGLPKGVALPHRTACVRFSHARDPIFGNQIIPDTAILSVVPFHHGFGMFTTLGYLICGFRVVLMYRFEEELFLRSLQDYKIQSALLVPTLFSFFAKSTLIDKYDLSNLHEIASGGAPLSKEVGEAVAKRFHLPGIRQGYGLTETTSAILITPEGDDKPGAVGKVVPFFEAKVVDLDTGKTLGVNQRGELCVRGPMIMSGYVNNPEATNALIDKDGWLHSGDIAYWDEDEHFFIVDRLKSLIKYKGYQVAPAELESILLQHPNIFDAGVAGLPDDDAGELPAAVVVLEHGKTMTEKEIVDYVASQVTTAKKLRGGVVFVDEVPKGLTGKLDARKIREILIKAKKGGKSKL
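Biochemical qHTS of compounds, final roughly 60 µM downward over six points, against 10 nM purified firefly luciferase using Km concentrations of substrates (10 uM D-luciferin, 10 uM ATP) in Tris acetate pH 7.5 buffer; luminescence output.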
ELG1 repair inh = blocks ELG1-dependent DNA repair in HEK293T cells; HEK293T ELG1-luciferase reporter, luminescence, 16 h; DNA damage induced by 5-fluorouridine; Potency, µM (doses to about 46.1 µM), inactives show top-dose activity change, negative = inhibition, most hits filed as inhibitors; actives 2.3% (n = 330,000); AID 504467; note: % is set by controls: 0 for no effect and ±100 for the full control effect; nearly all actives have a fitted effect of over 55% in size
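HEK293T cells expressing luciferase-tagged ELG1 (2,000/well) received 5-Fluorouridine plus compound or DMSO for 16 hr at 37 °C. Luciferase was read by ONE-Glo luminescence after 30 min at room temperature.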
ELG1 genotoxic = induces genotoxicity in HEK293T cells with luciferase-tagged ELG1. HEK293T ELG1-luciferase reporter, luminescence, 16 h. Potency, µM (titrated, usually from 46 µM), without a hit: top-dose activity change, positive = activation, most hits filed as activators. actives 1.3% (n = 330,000); note: % of control where 0% means no effect; nearly all actives have a fitted effect of over 60% in size
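HEK293T cells expressing luciferase-tagged ELG1 were treated with compound or DMSO for 16 hr at 37°C. Luciferase activity was then read after 30 min with ONE-Glo at room temperature; rising signal flags genetic stress.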
NPC1 promoter act = NPC1 promoter activation; actives 2.4% (n = 320,000); AID 485313; Potency, µM (titrated, usually from 9.22 µM), without a hit: top-dose activation, usual class: activators; Huh7 NPC1 promoter luciferase reporter, 24 h; note: % of control where 0% means no effect; nearly all actives have a fitted effect of over 60% in size
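Huh7 cells stably carrying NPC1 promoter–luciferase, plated in Opti-MEM with 10% FBS for 2 h, were exposed to compound in DMSO for 24 h at 37 °C; luciferase reagent was added for 10 min and luminescence read.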
Active calls of the source: *; [ ] = dose if it differs, or a comment. Calls come from the whole dose curve; as a rule, active = well fitted curve in the direction sought with a large enough effect; inconclusive = small, poorly fitted or top-dose-only effect, or another doubt; inactive = no such curve, though single readings can be large; an effect the other way counts as inactive or inconclusive. Potency is the fitted concentration of half-maximal effect.

How did O=C(Nc1ccc(-c2noc(CCc3ccccc3)n2)cc1)c1ccco1 do in these assays?
Rab9 promoter act: 1.1µM*; SMN2 splice enh: 2.8µM*; FLuc modulator: 4.3µM*; ELG1 repair inh: inconclusive; ELG1 genotoxic: inconclusive; NPC1 promoter act: 1.3µM*

Results for O=C(Nc1ccc(N2CCN(C(=O)c3ccco3)CC2)c(Cl)c1)c1cccnc1 ?
Rab9 promoter act: -6%; SMN2 splice enh: -9%; FLuc modulator: -2%; ELG1 repair inh: 6.5µM*; ELG1 genotoxic: -12%; NPC1 promoter act: -7%

How did Cc1ccc(CSc2nc3ncccc3[nH]2)cc1 do in these assays?
Rab9 promoter act: 0.79µM*; SMN2 splice enh: 1.8µM*; FLuc modulator: 2.4µM*; ELG1 repair inh: inconclusive; ELG1 genotoxic: 24%; NPC1 promoter act: 0.56µM*

Results for Cc1cc(C)cc(C(=O)NCCCc2ccccc2)c1 ?
Rab9 promoter act: -1%[1.84 µM]; SMN2 splice enh: -2%; FLuc modulator: -12%; ELG1 repair inh: 1%; ELG1 genotoxic: 2%; NPC1 promoter act: -1%

What do the screens show for `O=C(c1cnn2c(C(F)(F)F)cc(-c3cccs3)nc12)N1CCN(C(c2ccccc2)c2ccccc2)CC1`?
Rab9 promoter act: -2%; SMN2 splice enh: -17%; FLuc modulator: 2%; ELG1 repair inh: 5.8µM*; ELG1 genotoxic: -3%; NPC1 promoter act: -8%

Results for O=C1C2C3C=CC(C3)C2C(=O)N1c1ccc2ccccc2n1 (stereo unspecified) ?
Rab9 promoter act: 2%; SMN2 splice enh: -1%; FLuc modulator: inconclusive; ELG1 repair inh: 20%; ELG1 genotoxic: 1%; NPC1 promoter act: 1%

What do the screens show for `O=C(/C=C/c1ccco1)Nc1cccnc1Cl`?
Rab9 promoter act: 4µM*; FLuc modulator: 15µM*; ELG1 repair inh: inconclusive; ELG1 genotoxic: inconclusive; NPC1 promoter act: 4µM*

Results for Cc1cccc(NC(=O)c2cc(NC(=O)c3ccco3)ccc2Cl)n1 ?
Rab9 promoter act: -5%; SMN2 splice enh: -16%; FLuc modulator: inconclusive; ELG1 repair inh: 12µM*; ELG1 genotoxic: -11%; NPC1 promoter act: -1%

How did CCCOc1ccc(-c2c(C(=O)N/N=C/C3CCCCC3)nnn2-c2nonc2N)cc1 do in these assays?
Rab9 promoter act: -1%; FLuc modulator: 3%; ELG1 repair inh: -3%; ELG1 genotoxic: 7%; NPC1 promoter act: 0%

What do the screens show for `O=[N+]([O-])c1ccc(Nc2nc3ccccc3s2)cc1`?
SMN2 splice enh: -7%[9.22 µM]

What do the screens show for `CCOc1ccccc1NC(=O)Nc1ccc2nc(N3CCN(C)CC3)cc(C)c2c1`?
FLuc modulator: 5.4µM*

How did Nc1ccc(C(=O)Nc2cccc(NC(=O)c3ccc(N)cc3)c2)cc1 do in these assays?
Rab9 promoter act: 21%; FLuc modulator: 11µM*; ELG1 repair inh: 17%; ELG1 genotoxic: 7%; NPC1 promoter act: 4%

How did Cc1ccc(S(=O)(=O)Nc2ccc(O)c3cccnc23)cc1 do in these assays?
Rab9 promoter act: 14%; FLuc modulator: -1%; ELG1 repair inh: 18µM*; ELG1 genotoxic: -11%; NPC1 promoter act: 10%

Results for COc1cc2ccccc2cc1C(=O)Nc1ccccc1N1CCN(S(C)(=O)=O)CC1 ?
SMN2 splice enh: -7%; FLuc modulator: 0%

How did CCCCN(C(=O)c1cc(-c2ccco2)nc2ccccc12)c1c(N)n(CCC)c(=O)[nH]c1=O do in these assays?
Rab9 promoter act: 2%; FLuc modulator: 0%; ELG1 repair inh: inconclusive; ELG1 genotoxic: 3%; NPC1 promoter act: -2%

How did COc1ccc(-c2cc(C(F)F)n3ncc(C(=O)N4CCN(C(=O)c5ccco5)CC4)c3n2)cc1 do in these assays?
Rab9 promoter act: -4%; SMN2 splice enh: 9%; FLuc modulator: 1%; ELG1 repair inh: 3.3µM*; ELG1 genotoxic: -8%; NPC1 promoter act: -6%

How did CCc1sc(C(=O)Nc2ccc3nc(C)sc3c2)cc1C do in these assays?
ELG1 repair inh: inconclusive; ELG1 genotoxic: 13%

How did O=C(/C=C/c1cccs1)c1ccc(NC(=O)c2cccc(Br)c2)cc1 do in these assays?
Rab9 promoter act: 18%; SMN2 splice enh: inconclusive; FLuc modulator: -13%; ELG1 repair inh: inconclusive; ELG1 genotoxic: 2%; NPC1 promoter act: 20%

What do the screens show for `CC(C)(C)c1ccc(OCc2nnc(-c3ccccc3)o2)cc1`?
SMN2 splice enh: -1%; FLuc modulator: inconclusive

Results for O=c1c(Cl)c(N2CCCCC2)cnn1-c1nc2ccccc2[nH]1 ?
Rab9 promoter act: 0.11µM*; SMN2 splice enh: -63%; FLuc modulator: 0.38µM*; ELG1 repair inh: inconclusive; ELG1 genotoxic: inconclusive; NPC1 promoter act: inconclusive

What do the screens show for `O=c1c2c(nc3cc(-c4ccccc4)[nH]n13)CCC2`?
Rab9 promoter act: inconclusive; SMN2 splice enh: 11µM*; FLuc modulator: 6µM*; ELG1 repair inh: inconclusive; ELG1 genotoxic: inconclusive; NPC1 promoter act: 2.8µM*

Results for O=C(NC(=S)Nc1cccnc1)c1cccs1 ?
Rab9 promoter act: 16%; FLuc modulator: inconclusive; ELG1 repair inh: inconclusive; ELG1 genotoxic: 7%; NPC1 promoter act: 11%

Results for COc1ccccc1N1CCN(C2CCCN(C(=O)c3ccoc3C)C2)CC1 (stereo unspecified) ?
Rab9 promoter act: 9%; FLuc modulator: 1%; ELG1 repair inh: -12%; ELG1 genotoxic: -4%; NPC1 promoter act: -1%

Results for CC(C)(C)C(=O)NCCc1csc2nc(-c3ccc(F)cc3)nn12 ?
FLuc modulator: 3%

Results for Cc1cccc(OCC(=O)NCCNC(=O)c2ccco2)c1 ?
Rab9 promoter act: 6%; FLuc modulator: 0%; ELG1 repair inh: 2%; ELG1 genotoxic: -10%; NPC1 promoter act: 4%

Results for CCOC(=O)N1CCN(C(=O)c2sc3nc(-c4ccc(F)cc4)cn3c2C)CC1 ?
Rab9 promoter act: -7%; SMN2 splice enh: -22%; FLuc modulator: -1%; ELG1 repair inh: 21µM*; ELG1 genotoxic: -2%; NPC1 promoter act: 0%

How did COc1ccc(OC)c(-c2csc(NC(=O)Cc3ccc(F)cc3)n2)c1 do in these assays?
Rab9 promoter act: -2%; FLuc modulator: 17µM*; ELG1 repair inh: -20%; ELG1 genotoxic: -13%; NPC1 promoter act: -6%

What do the screens show for `COc1cccc(NC(=O)CN(C)CC(=O)Nc2ccc3c(c2)OCO3)c1`?
ELG1 repair inh: -7%; ELG1 genotoxic: 0%

How did O=C(Nc1nc2c(s1)CCc1ccccc1-2)c1ccco1 do in these assays?
Rab9 promoter act: inconclusive; SMN2 splice enh: 16µM*; FLuc modulator: 17µM*; ELG1 repair inh: inconclusive; ELG1 genotoxic: 11%; NPC1 promoter act: inconclusive
